Records with an inconclusive call do not appear. Active and inactive are the calls of the source. Calls come from the whole dose curve; as a rule, active = well fitted inhibition curve with a large enough effect; inconclusive = small, poorly fitted or top-dose-only effect; inactive = flat fitted curve, though single readings scatter. Where a SMILES comes first, the peptide text is derived from it. [ ]: non-standard residue; d: D form. 2Abz = Nc1ccccc1C(=O)O
target: Calcium and integrin-binding protein 1 (Homo sapiens) (UniProt Q99828); assay: Primary qHTS for Identification of Calcium Integrin Binding Protein 1 (CIB1) Competitor (AID 1508620); conditions: CIB1-GST / FITC-alphaIIb peptide fluorescence polarization; series mostly up to 57.7 µM; activity change, negative = inhibition: at the top concentration;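 note: GST tagged CIB1 binding a fluorescein labelled alphaIIb integrin peptide tracer; top concentration of the series differs between compounds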
Sequence (Q99828 whole entry, looked up): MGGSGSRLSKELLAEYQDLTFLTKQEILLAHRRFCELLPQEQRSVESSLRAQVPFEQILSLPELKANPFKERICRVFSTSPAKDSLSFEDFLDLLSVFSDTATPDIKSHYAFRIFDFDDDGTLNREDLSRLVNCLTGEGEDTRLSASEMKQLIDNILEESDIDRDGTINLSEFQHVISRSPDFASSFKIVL
Text: Assay Provider: Ulhas P. Naik, PhD Sidney Kimmel Medical College Thomas Jefferson University, Philadelphia, PA Primary function of platelets is to maintain hemostasis. At the site of vascular injury, platelets adhere to adhesive proteins such as collagen and von Willebrand factor. Adherent platelets are activated and generate soluble platelet agonists such as thrombin, ADP and thromboxane A2. Following exposure of circulating platelets to these agonists, results in platelet shape change, granule secretion and activation of platelet integrin alphaIIb-beta3. Ligand binding to activated integrin alphaIIb-beta3 triggers outside-in signaling, leading to platelet aggregation, stabilization of platelet plug, and clot retraction. Upon atherosclerotic plaque rupture also causes platelet plug formation, which underlies a number of cardiovascular diseases such as myocardial infraction and stroke. A number of anti-platelet drugs such as aspirin, clopidogrel, prasugrel, vorapaxar, and eptifibatide are currently available to prevent the thrombotic complications. However, these anti-platelet agents have several limitations including inherent variability in individual responses, developing resistance, and serious bleeding side effects. For these reasons they are not suitable for long-term protection. Based on the experiences with current anti-platelet drugs, it appears that the most useful therapeutic approach is to intersect the secondary responses such as integrin outside-in signaling or recruitment of platelets by TxA2 and secreted ADP. Compounds, which can largely preserve the primary hemostatic function of platelets but inhibit secondary response will be most desired therapeutic agents for treatment of cardiovascular disease. CIB1 is a calcium integrin binding protein, which specifically interact with the alphaIIb subunit of integrin alphaIIb-beta3. Binding of CIB1 to alphaIIb regulates the outside-in signaling in platelets, which is needed for thrombus stabilization and thrombus growth. […] Therefore, we propose that discovery of a small molecule that can prevent the association of CIB1 and alphaIIb-beta3 will be a potential anti-platelet agent that can block the thrombus formation without undue effect on hemostasis. Reference: [1] Naik MU, Nigam A, Manrai P, et al. CIB1 deficiency results in impaired thrombosis: the potential role of CIB1 in outside-in signaling through integrin alpha IIb beta 3. J Thromb Haemost.
PROTOCOL TABLES SEQUENCE No. (1, 2, 3, etc.); […] (e.g., Cells, Incubation, Reagent, etc.); VALUE and DESCRIPTION. 1; Reagent; 3 uL; Protein or buffer (4/3x) 2; Compound; 46 nL; Control inhibitor / compound library 3; Time; 15 min; Room temperature incubation 4; Reagent; 1 uL; Fluorescent labeled peptide (4x) 5; Time; 1000 rpm; Centrifuge 6; Time; 15 min; Room temperature incubation 7; Detection; Ex 480/ Em 540; ViewLux Fluorescence Read NOTES (numbers refer to sequence above) 1; Protein Mixture: C1B1-GST (final concentrations of 1 uM). […] 3; Room temperature incubation. 4; Fluorescent Labeled Peptide: FITC-aIIb (final concentration of 100 nM). Sequence of alphaIIb peptide: Acetyl-[…]-FITC (purity is 95.83%). 5; Centrifuge 1000 rpm (164 g) for 15 seconds. 6; Room temperature incubation. 7; ViewLux Fluorescent Polization Read: excitation = 480(20) / emission = 540(25) S and P; FITC Dichroic mirror.
% is set by controls: 0 for no effect and ±100 for the full control effect.

| Compound | activity change, negative = inhibition | Potency |
| --- | --- | --- |
| C[C@@H]1CC[C@]2(C(=O)O[C@@H]3O[C@H](CO)[C@@H](O)[C@H](O)[C@H]3O)CC[C@]3(C)C(=CCC4[C@@]5(C)C[C@@H](O)[C@H](O)C(C)(C)C5CC[C@]43C)C2[C@]1(C)O (stereo not given in full) | 0.644% [at 30.2 µM] (inactive) | – |
| CC1CC(O)CC(C)(C)C1(O)CCO (stereo not given) | 2.33% [at 228 µM] (inactive) | – |
| Cc1cn2c(N)c(Cl)cc(C(=O)NCC3CCN(CC(C)C)CC3)c2n1 | -1.12% [at 114 µM] (inactive) | – |
| O=C1NC(=Nc2ccccc2F)S/C1=C\c1ccc(C(=O)O)cc1 | -15.9% [at 114 µM] (inactive) | – |
| COC(=O)[C@H](OC(C)=O)[C@H]1C(C)(C)C(=O)[C@H]2CC3=C4CC(=O)O[C@@H](c5ccoc5)[C@]4(C)CCC3[C@@]1(C)C2=O (stereo not given in full) | -2.09% (inactive) | – |
| CCCCN(CCCC)C(=O)CN1C[C@H](c2ccc3c(c2)OCO3)[C@@H](C(=O)O)[C@@H]1c1ccc(OC)cc1 | – | inactive |
| COc1ccc2c(c1)O[C@H](O[C@@H]1O[C@H](CO)[C@@H](O)[C@H](O)[C@H]1O)C(=O)N2 | 1.98% (inactive) | – |
| N#Cc1ccc2[nH]c(O)c(-c3ccc(CN4CCOCC4)cn3)c2c1 | – | inactive |
| COC(=O)C1=CO[C@@H](O[C@@H]2O[C@H](COC(=O)/C=C/c3cc(OC)c(O)c(OC)c3)[C@@H](O)[C@H](O)[C@H]2O)[C@@H]2C(CO)=CC[C@H]12 | 0.0968% [at 30.2 µM] (inactive) | – |
| CCCOc1ccn2c(C(C)=O)cc(-c3ccccc3S(C)(=O)=O)c2c1 | -1.09% [at 114 µM] (inactive) | – |
| C=C1CCC2C(C)(COC3OC(COC(=O)CC(=O)O)C(O)C(O)C3O)CCCC2(C)C1CCC1=CCOC1=O (stereo not given) | 2.52% (inactive) | – |
| COc1cc(CCc2ccccc2)c(C(=O)O)c2c1CC(C(C)(C)O)O2 (stereo not given) | -3.57% (inactive) | – |
| CC(C)=CCCC1(C)Oc2cc3c(c4c2C2C(O4)C(C)(O)CCC21)CN(C(CCC(=O)O)C(=O)O)C3=O (stereo not given) | -8.15% (inactive) | – |
| CCC(C)C1NC(=O)C2CCCN2C(=O)C(C(C)C)NC(=O)c2ccccc2NC(=O)C(Cc2ccc(O)cc2)NC(=O)C(C)NC(=O)C(C(C)O)NC1=O (stereo not given) (cyclo([2Abz]VPITAY); configuration not given here) | 4.46% [at 30.2 µM] (inactive) | – |
| CC1=C2CC3OC3(C)CCC3OC3(C)CC2OC1=O (stereo not given) | -1.66% [at 114 µM] (inactive) | – |
| COc1c(OC2OC(CO)C(O)C(O)C2O)ccc(O)c1C(=O)OCc1ccccc1O[C@@H]1O[C@H](CO)[C@@H](O)[C@H](O)[C@H]1O (stereo not given in full) | 1% [at 30.2 µM] (inactive) | – |
| C=C1C(O[C@@H]2O[C@H](CO)[C@@H](O)[C@H](O)[C@@H]2O)CC2C(C)(C)C(O)CCC2(C)C1CC/C(C)=C\CO (stereo not given in full) | 4% (inactive) | – |
| COC(=O)[C@@]1(C)CC[C@]2(C(=O)O[C@@H]3O[C@H](CO)[C@@H](O)[C@H](O)[C@H]3O)CC[C@]3(C)C(=CCC4[C@@]5(C)CC[C@H](O[C@@H]6O[C@H](C(=O)O)[C@@H](O)[C@H](O)[C@H]6O)C(C)(C)C5CC[C@]43C)[C@@H]2C1 (stereo not given in full) | 2.93% [at 30.2 µM] (inactive) | – |
| COc1cc2c(cc1O)C1(Cc3ccc4c(c3C1=O)OCO4)N(C)CC2 (stereo not given) | -11.7% (inactive) | – |
| CC1(C)CC[C@]2(C(=O)O)CC[C@]3(C)C(=CCC4[C@@]5(C)CCC(O[C@@H]6OC[C@H](O)[C@H](O)[C@H]6O[C@@H]6O[C@H](CO)[C@@H](O)[C@H](O)[C@H]6O)[C@@](C)(CO)C5CC[C@]43C)[C@@H]2C1 (stereo not given in full) | 2.52% [at 30.2 µM] (inactive) | – |

| Compound | activity change, negative = inhibition | Potency |
| --- | --- | --- |
| CC1(C)CC[C@]2(C(=O)O)CC[C@]3(C)C(=CCC4[C@@]5(C)C[C@H](O)[C@H](O[C@@H]6OC[C@H](O)[C@H](O)[C@H]6O)[C@@](C)(CO)C5CC[C@]43C)[C@@H]2C1 (stereo not given in full) | 5.54% [at 30.2 µM] (inactive) | – |
| CC(C)(O)CNc1nc(Nc2ccnc(C(F)(F)F)c2)nc(-c2cccc(C(F)(F)F)n2)n1 | – | inactive |
| COc1cc(/C=C/C(=O)OC(C)(C)C(OC2OC(CO)C(O)C(O)C2O)C(=O)OCc2ccc(OC3OC(CO)C(O)C(O)C3O)cc2)ccc1O (stereo not given) | -2.54% [at 30.2 µM] (inactive) | – |
| C=CC(C)(O)CC/C=C(\C)C(=O)OC1CC2(C(=O)O)CCC3(C)C(=CCC4C5(C)CCC(OC6OC(COC7OCC(O)C(O)C7O)C(O)C(OC7OCC(O)C(O)C7O)C6OC6OC(CO)C(O)C(O)C6OC6OCC(O)C(O)C6O)C(C)(C)C5CCC43C)C2CC1(C)C (stereo not given) | -4.39% [at 12.4 µM] (inactive) | – |
| COc1ccc([C@@H]2N[C@H](C(=O)O)Cc3c2[nH]c2ccccc32)cc1CN1CCN(c2ccccc2F)CC1 | 4.75% [at 114 µM] (inactive) | – |
| Cc1nnc(C(C)C)n1C1CC2CCC(C1)N2CCC(NC(=O)C1CCC(F)(F)CC1)c1ccccc1 (stereo not given) | 4.96% [at 114 µM] (inactive) | – |
| CN1CCC(c2c[nH]c3ccc(NC(=O)c4ccc(F)cc4)cc23)CC1 | 0.46% [at 114 µM] (inactive) | – |
| COc1cc(/C=C/C(=O)OC2CC(C)=C(C(=O)O)/C2=C/CO[C@@H]2O[C@H](CO)[C@@H](O)[C@H](O)[C@H]2O)ccc1O (stereo not given in full) | -9.53% (inactive) | – |
| CC(CCC1C(C(=O)O)=CC(=O)CC1(C)C)O[C@@H]1O[C@H](CO)[C@@H](O)[C@H](O)[C@H]1O (stereo not given in full) | 3.96% (inactive) | – |
| O=C(O)c1n[nH]c2c1C[C@H]1C[C@@H]21 | 0.497% [at 114 µM] (inactive) | – |
| CC1=C2C3OC(=O)C(C)C3(O)CCC2(C)CCC1=O (stereo not given) | -2.64% [at 114 µM] (inactive) | – |
| CN1C(=O)c2ccccc2-n2c(nc3ccccc3c2=O)/C1=C/c1ccccc1 | -0.856% (inactive) | – |
| C[C@@H]1O[C@@H](O[C@H]2[C@H](OC(=O)[C@]34CCC(C)(C)C[C@H]3C3=CCC5[C@@]6(C)C[C@H](O)[C@H](O[C@@H]7O[C@H](CO)[C@@H](O[C@@H]8O[C@H](CO)[C@@H](O)[C@H](O)[C@H]8O)[C@H](O)[C@H]7O)[C@@](C)(CO)C6[C@H](O)C[C@@]5(C)[C@]3(C)C[C@H]4O)OC[C@H](O)[C@@H]2O)[C@H](O)[C@H](O)[C@H]1O[C@@H]1OC[C@@H](O)[C@H](O[C@@H]2OC[C@](O)(CO)[C@H]2O)[C@H]1O (stereo not given in full) | 4.23% [at 12.4 µM] (inactive) | – |
| CC(C)NC[C@H](O)COc1ccc(CCOCC2CC2)cc1 | 3.46% [at 114 µM] (inactive) | – |
| CC1(C)CC[C@]2(C(=O)O[C@@H]3O[C@H](CO)[C@@H](O)[C@H](O)[C@H]3O)CC[C@]3(C)C(=CCC4[C@@]5(C)C[C@@H](O)[C@H](O)C(CO)(CO)C5CC[C@]43C)C2[C@@H]1O (stereo not given in full) | -1% [at 30.2 µM] (inactive) | – |
| CN1CC[C@@H](NC(=O)Nc2ccc(C#N)cc2)C[C@@H]1c1nc2ccccc2[nH]1 | -1.3% [at 114 µM] (inactive) | – |
| COc1cc(/C=C/C(=O)OC2CC(OC(C)=O)C(OC(C)=O)C3C2CCC2C(=O)OC(c4ccoc4)CC23C)ccc1O[C@@H]1O[C@H](CO)[C@@H](O)[C@H](O)[C@H]1O (stereo not given in full) | -1.53% [at 30.2 µM] (inactive) | – |
| CC(=O)N[C@H](Cc1ccc(O)cc1)C(=O)N[C@H](CCCN=C(N)N)C(=O)N[C@H](Cc1ccccc1)C(N)=O (Ac-[dY]-[dR]-[dF]-NH2) | 1.93% [at 114 µM] (inactive) | – |
| C=C1CC[C@H]2[C@@H](/C=C(\C)C(=O)[C@@]3(OC(C)=O)C[C@H](C)[C@H](OC(C)=O)[C@@H]3[C@H]1OC(C)=O)C2(C)C | -6.81% (inactive) | – |
| COc1cc([C@H]2OC[C@@H]3[C@@H](c4ccc(O[C@@H]5O[C@H](CO)[C@@H](O)[C@H](O)[C@H]5O)c(OC)c4)OC[C@]23O)ccc1O | 2.98% (inactive) | – |

Source: PubChem BioAssay (NCATS)
